Bioassay records (PubChem)
Only some compounds are listed: those with a hit (about 1.4% of all), similar ones and a draw of the others.
KCNH2 WT inh – blocks the wildtype human KCNH2 potassium channel. U2OS, BacMam KCNH2, thallium flux FluxOr; active compounds read low. activity change, % at 1.84 µM. hit rate 0.37% among 340,000;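 active = maximum activity change below -70%; inconclusive = maximum activity change between -70% and -50%; inactive = maximum activity change above -50%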
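U2OS cells were transduced with wild-type KCNH2 virus (2.03 x 10^8 / mL) for 4 h at room temperature, then cultured overnight at 37 C. Thallium flux was read with FluxOr dye. Rate constants were normalized to DMSO controls.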
KCNH2 3.1 inh – KCNH2 3.1 (human) potassium channel inhibition | U2OS KCNH2 3.1, thallium flux FluxOr; active compounds read low | activity change, % (tested at about 1.8 µM) | hit rate 0.95% among 340,000 | AID 720553;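 active = maximum activity change below -70%; inconclusive = maximum activity change from -70% to -50%; inactive = maximum activity change above -50%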;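 note: thallium influx rate constant from kinetic fluorescence after stimulation buffer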
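We transduce U2OS cells with the mutant 3.1 virus, culture them overnight, load FluxOr with Red40 quencher for 45 min, then add stimulation buffer and read kinetically for 2 min to derive a normalized rate constant.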
p53 reactivator – mutant p53 re-activation in reporter cells; hit rate 0.063% among 320,000; H1299 p53-A138V BP100-luciferase reporter, luminescence, 24 h; Potency, µM (highest dose often 92.2 µM), most hits filed as activators; note: nearly all actives have a fitted effect of over 45% in size
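p53-null H1299 cells stably carrying temperature-sensitive p53-A138V and a BP100-luciferase reporter were pinned with compounds (4-point, 1:5 series) and held 24 hrs at 37 deg C. Luminescence was read 10 min after detection reagent.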
ASM inhibitor – inhibitors of human secretory acid sphingomyelinase; Potency, µM (top dose mostly 57.5 µM), actives largely listed as inhibitors; AID 504937; placental ASM, HMU-PC fluorogenic substrate, 60 min; P17405; hit rate 0.006% among 340,000
Target sequence (P17405 47-631 limits assumed): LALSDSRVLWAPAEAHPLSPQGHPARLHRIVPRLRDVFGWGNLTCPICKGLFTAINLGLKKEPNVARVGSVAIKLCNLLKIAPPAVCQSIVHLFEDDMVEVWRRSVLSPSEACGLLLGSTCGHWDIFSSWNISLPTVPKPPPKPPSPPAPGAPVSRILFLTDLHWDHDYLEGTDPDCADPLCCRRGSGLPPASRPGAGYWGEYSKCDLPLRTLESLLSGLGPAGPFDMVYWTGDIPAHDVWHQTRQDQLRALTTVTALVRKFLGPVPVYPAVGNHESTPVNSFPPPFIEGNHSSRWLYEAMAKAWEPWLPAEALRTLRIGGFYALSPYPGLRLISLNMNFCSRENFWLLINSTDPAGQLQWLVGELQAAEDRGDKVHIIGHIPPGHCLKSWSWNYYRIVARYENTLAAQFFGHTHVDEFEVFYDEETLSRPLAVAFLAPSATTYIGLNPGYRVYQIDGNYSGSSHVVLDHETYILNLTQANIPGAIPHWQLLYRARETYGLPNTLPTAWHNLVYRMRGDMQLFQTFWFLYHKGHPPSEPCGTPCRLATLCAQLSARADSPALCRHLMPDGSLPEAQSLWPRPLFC
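Human placenta-derived ASM preincubated with compound 10 min at room temperature, then reacted with 9 uM (final) fluorogenic HMU-PC substrate for 60 min at 37 C. Stop solution raises pH to 10; fluorescence read at Ex 386/Em 447 nm.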
MmCpn inh – M. maripaludis TRiC chaperonin inhibition. hit rate 0.031% among 330,000. purified Mm-Cpn ATPase, ADP Transcreener TR-FRET. Potency, µM (highest dose often 76.9 µM), actives largely listed as inhibitors; note: nearly all actives have a fitted effect of over 80% in size
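TR-FRET (320 nm excitation; 590 and 665 nm emission) reports ADP made from 10 uM ATP by 25 nM enzyme; compounds were preincubated 10 min, reaction run 30 min, both at 37°C.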
uPA generation – inhibitors of cell surface uPA generation; AID 540303; cell surface uPA generation assay, qHTS; Potency, µM (titrated, usually from 38.3 µM), usual class: inhibitors; hit rate 0.31% among 330,000; active = well fitted inhibition curve with a large enough effect; inconclusive = small, poorly fitted or top-dose-only effect; inactive = no such curve, though single readings can be large or run the other way; tested in mouse RAW 264.7 cells; note: nearly all actives have a fitted effect of over 55% in size
Hits are given with their value; n = inactive; u = inconclusive; x = no result given. Unless noted, calls come from the whole dose curve; as a rule, active = well fitted curve in the direction sought with a large enough effect; inconclusive = small, poorly fitted or top-dose-only effect, or another doubt; inactive = no such curve, though single readings can be large; an effect the other way counts as inactive or inconclusive.

SMILES	KCNH2 WT inh	KCNH2 3.1 inh	p53 reactivator	ASM inhibitor	MmCpn inh	uPA generation
CN(C)CC(O)c1ccc(C=Cc2ccc(Cl)cc2)cc1 (stereo not given)	n	-110	x	n	x	n
O=C(Nc1ccccn1)C1CCN(C(=O)c2ccc(Cl)cc2)CC1	n	n	x	x	x	x
Cc1cccc(CCN(CC(=O)NCc2ccc(F)cc2)C(=O)c2csnn2)c1	n	-108	n	n	n	n
O=C(C[n+]1cc(-c2ccc(Cl)cc2)n2c1CCCCC2)c1ccccc1	n	-130	n	n	n	n
CS(=O)(=O)N1CCN(c2ccccc2NC(=O)c2ccc([N+](=O)[O-])o2)CC1	n	n	n	n	n	n
C=CCn1c(CCNC(=O)c2cccs2)nnc1SCC(=O)c1ccc(Cl)cc1	n	-98	n	n	n	x
Oc1ccc(Nc2nc(N3CCCC3)c3ccccc3n2)cc1	n	-86.7	n	n	n	n
O=C1/C(=C/N(C(=O)c2ccco2)c2ccc(Br)cc2)Sc2ccccc21	n	n	u	n	n	n
CN1CCN(C2Cc3cc(F)ccc3Sc3ccc(Cl)cc32)CC1 (stereo not given)	n	-78	x	n	x	n
CCCCC(=O)Nc1nc2c(OC)cc([N+](=O)[O-])cc2s1	n	n	n	n	n	n
O=C(NCCc1cn2cccnc2n1)C1CCC(=O)N(Cc2ccccc2F)C1 (stereo not given)	n	n	x	x	x	x
CSc1ccc(CN2CCC(n3nccc3NC(=O)CCCc3ccccc3)CC2)cc1	-112	-114	n	n	n	n
C=CCOc1ccc(C2=NOC(C(=O)Nc3ccc4c(c3)OCCO4)C2)cc1OC (stereo not given)	-189	n	n	n	n	n
Cc1cc(-c2nn(-c3ccccc3F)cc2CN2CCN(c3ccncc3)CC2)c(C)s1	-136.7	-135.5	n	n	n	n
CCCC1NC(=O)c2cc3ccccc3cc2-n2c1nc1cc(Cl)ccc1c2=O (stereo not given)	n	u	x	x	x	x
Cc1csc(NC(=O)c2ccc(N3CCCC3=O)cc2)n1	x	n	n	n	n	2.8µM
O=C(CCN1C(=O)c2ccccc2C1=O)NC(=S)Nc1cccc(Cl)c1	n	-72	n	n	n	n
COc1cccc(OCC(O)CN2CCN(c3ccc(F)cc3)CC2)c1 (stereo not given)	n	n	n	n	n	n
COc1cccc(CN2CCN(Cc3cc4ccccc4o3)CC2CCO)c1 (stereo not given)	n	n	x	n	n	n
O=C(NCCc1ccccc1)/C(=C\c1ccccc1)NC(=O)c1ccco1	n	n	n	n	n	n
C=CC(=O)Nc1cccc(Oc2ccnc(Nc3ccc(N4CCN(C)CC4)cc3)n2)c1	n	n	x	n	x	u
COc1ccccc1-c1csc(N2CCC(C(N)=O)CC2)n1	x	x	x	x	n	x
Cc1cc(C)c(S(=O)(=O)NCCn2c(C)cc3ccccc32)c(C)c1	n	n	n	u	35µM	n
CCC(C)NC(=O)c1ccc2nc(Cc3ccc(OC)cc3)oc2c1 (stereo not given)	n	n	n	n	n	n
COc1ccc(CN2CCN(Cc3cc4ccccc4o3)CC2CCO)cc1C (stereo not given)	n	-71	x	n	n	n
SMILES	KCNH2 WT inh	KCNH2 3.1 inh	p53 reactivator	ASM inhibitor	MmCpn inh	uPA generation
CCCCCCCCCCOC(=O)Cn1c(COc2cccc(C)c2)[n+](C)c2ccccc21	n	n	x	u	n	n
C[C@@H]1CN([C@@H](C)CO)S(=O)(=O)c2ccc(-c3ccc(C#N)cc3)cc2O[C@@H]1CN(C)Cc1ccccn1	n	n	x	x	x	x
Fc1ccc(-c2ccc3c(c2)C2CC3CCN2Cc2ccc3c(c2)OCO3)cc1 (stereo not given)	n	x	x	n	x	n
O=C(NCCS(=O)(=O)c1ccc(Br)cc1)c1ccc(F)cc1	-251	n	n	n	n	n
Cc1ccc(S(=O)(=O)N=N/C=C2\C=CC=CN2O)cc1	n	n	x	x	x	x
COc1ccc(CN2CCC(n3nccc3NC(=O)CCc3ccccc3)CC2)c(C)c1C	n	-81	n	n	n	n
O=C(Nc1ccccc1)c1ccc(-c2ccc(Br)cc2)o1	n	n	u	n	n	n
